These results are taken from ChEMBL document CHEMBL3988442, “University of Dundee, Small-Polar-MMV Screening Library” (2021).

Results with a measured potency or affinity are listed apart.

Chain of Protein translocase subunit SecA (Escherichia coli (strain K12)) (P10408 whole entry): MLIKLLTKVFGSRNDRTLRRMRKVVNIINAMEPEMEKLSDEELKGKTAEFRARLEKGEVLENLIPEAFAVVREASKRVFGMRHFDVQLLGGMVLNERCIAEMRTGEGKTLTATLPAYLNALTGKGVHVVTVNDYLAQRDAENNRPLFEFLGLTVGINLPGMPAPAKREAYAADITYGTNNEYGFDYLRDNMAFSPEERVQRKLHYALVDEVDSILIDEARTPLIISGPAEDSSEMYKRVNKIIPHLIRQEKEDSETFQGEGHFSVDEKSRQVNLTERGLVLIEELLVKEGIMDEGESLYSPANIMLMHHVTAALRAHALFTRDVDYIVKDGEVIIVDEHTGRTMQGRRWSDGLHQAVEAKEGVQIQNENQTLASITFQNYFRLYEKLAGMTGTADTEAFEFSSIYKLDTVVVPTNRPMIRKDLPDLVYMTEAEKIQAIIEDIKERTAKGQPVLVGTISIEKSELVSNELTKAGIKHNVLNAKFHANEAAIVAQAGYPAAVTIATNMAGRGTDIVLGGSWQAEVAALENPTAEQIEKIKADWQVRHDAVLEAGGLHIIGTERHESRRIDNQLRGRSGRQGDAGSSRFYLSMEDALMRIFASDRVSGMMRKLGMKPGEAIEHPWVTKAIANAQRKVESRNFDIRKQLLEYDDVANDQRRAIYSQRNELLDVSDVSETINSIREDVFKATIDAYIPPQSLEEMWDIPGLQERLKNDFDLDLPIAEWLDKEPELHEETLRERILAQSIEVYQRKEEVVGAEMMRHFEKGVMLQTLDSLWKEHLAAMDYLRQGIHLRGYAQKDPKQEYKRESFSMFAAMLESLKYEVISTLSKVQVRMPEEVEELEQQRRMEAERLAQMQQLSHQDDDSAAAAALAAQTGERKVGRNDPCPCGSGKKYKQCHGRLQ

The test has as its target Protein translocase subunit SecA (Escherichia coli (strain K12)) (UniProt P10408). The experiment in a line: Assay to Identify E. coli SecA ATPase Inhibitors. Format: functional. Further details: scale not given: direction of the effect not stated beside the values. Conditions: 30 µM.
In the case of `Cc1nonc1CC(=O)N1C[C@@H]2CC[C@H](C1)N(Cc1ccccc1)C2=O`, the Percent Effect was -5.85%.
Turning to `CCOCC(O)CN1CCN(C(=O)CC(C)C)CC1` (stereo not given), the Percent Effect is -3.57%.
In the case of `Cc1cnc(C(=O)N2CCCN(Cc3csc(C)n3)CC2)cn1` it was -5.93%; in that of `CN1CCCC1CNC(=O)c1nnn(-c2ccc(F)cc2)c1C1CC1` (stereo not given), -5.49%; in that of `CN(Cc1cn2c(n1)CN(C(=O)CC1CC1)CC2)Cc1ccco1`, -3.7%.
For the compound `Cc1cccc(Cn2ccc(NS(C)(=O)=O)n2)c1`, the Percent Effect was -6.41%.
The figure for `COc1cccc(COCC(=O)N2CCCC(N3CCCC3)CC2)c1` (stereo not given) is -1.29%.
In the case of `OCCOCCN1CCCC1c1nc2cc(F)ccc2[nH]1` (stereo not given) it was 7.36%; in that of `Cc1cnn(CC(C)NCc2nc(-c3cccnc3)no2)c1` (stereo not given), -6.08%.
The figure for `Cc1cc(C(=O)NCc2ccnc(N(C)C)c2)c(C)o1` is -4.79%.
In the case of `O=C(NCCn1ccnc1)c1cccc(F)c1`, the Percent Effect is -1.92%.
In the case of `COc1ccccc1S(=O)(=O)Nc1ccc2c(C(=O)O)c[nH]c2c1` it was -5.95%.
In the case of `O=C(Cc1cccc(Cl)c1)N[C@@H]1CCNC[C@H]1O` it was -6.4%; in that of `CC(=O)N(C)c1nc(CN2CCOC(Cn3cccn3)C2)cs1` (stereo not given), 1.46%.
On to `N#CC1(C(=O)N2CCN(Cc3ccon3)CC2)CCC1`, for which the Percent Effect was -1.32%.
In the case of `COc1ccc(CN2CCCC(Nc3cccc(F)c3)C2)cc1O` (stereo not given) it was -3.14%; in that of `Cc1cccc(-n2cc(C(=O)N3CCn4c(C)nnc4C3)nn2)c1`, -9.19%.
In the case of `COc1ccnc(N2CCN(C(=O)c3csc(C4CC4)n3)CC2)n1`, the Percent Effect was -4.82%.
Turning to `CCNC(=O)[C@@H]1C[C@H](NC(=O)c2cncnc2C)CN1CCCSC`, the Percent Effect is -2.84%.
On to `CCc1nc(CN2CCN(c3ncnc4cc(F)ccc34)CC2)no1`, for which the Percent Effect is -8.93%.
